Each structure is given as a SMILES string. About 83,000 compounds went through this panel and 20% of them were active in at least one assay; those are over-represented in the sample as a whole.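 Assay: single dose, 48 h. Readout: percent growth (0 = no net growth; negative = cell death). Active: <10.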 Calls of active or inactive are those of the source.

The results in this text go back to PubChem BioAssay (NCI).

This experiment concerns MDA-MB-468 breast. The experiment can be described thus: NCI-60 one-dose screen, 48 h (100 = growth as untreated, 0 = no growth, -100 = all killed). To be noted: 10 µM unless noted.
`CNCCCNc1nc2ccccc2c2c(=O)c3cc(Cl)ccc3sc12`: the growth was 18.4% (inactive). Turning to `COc1cc(C2NC(c3cc(OC)c(OC)c(OC)c3)C(C#N)(C#N)C2(C#N)C#N)cc(OC)c1OC` (stereo not drawn), the growth was 93.2% (inactive).

Take `CCNc1nnc(COc2ccc(CNC(=O)CCCC/C=C/C(C)C)cc2OC)o1`: the growth is 104% (inactive).
